Screening results as filed in PubChem BioAssay.
TDP1 block: blocks human tyrosyl-DNA phosphodiesterase 1. Q9NUW8. recombinant TDP1, AlphaScreen DNA substrate cleavage. Potency, µM (series often up to 130 µM), for inactives: at the top dose activity change, negative = inhibition, most hits filed as inhibitors. hit rate 0.28% among 350,000. AID 485290; further: potency means the concentration at half of the fitted maximal effect; on the % scale 0 is the no-effect control and ±100 the full control effect; nearly all actives have a fitted effect of over 40% in size
Target sequence (Q9NUW8 whole entry, looked up): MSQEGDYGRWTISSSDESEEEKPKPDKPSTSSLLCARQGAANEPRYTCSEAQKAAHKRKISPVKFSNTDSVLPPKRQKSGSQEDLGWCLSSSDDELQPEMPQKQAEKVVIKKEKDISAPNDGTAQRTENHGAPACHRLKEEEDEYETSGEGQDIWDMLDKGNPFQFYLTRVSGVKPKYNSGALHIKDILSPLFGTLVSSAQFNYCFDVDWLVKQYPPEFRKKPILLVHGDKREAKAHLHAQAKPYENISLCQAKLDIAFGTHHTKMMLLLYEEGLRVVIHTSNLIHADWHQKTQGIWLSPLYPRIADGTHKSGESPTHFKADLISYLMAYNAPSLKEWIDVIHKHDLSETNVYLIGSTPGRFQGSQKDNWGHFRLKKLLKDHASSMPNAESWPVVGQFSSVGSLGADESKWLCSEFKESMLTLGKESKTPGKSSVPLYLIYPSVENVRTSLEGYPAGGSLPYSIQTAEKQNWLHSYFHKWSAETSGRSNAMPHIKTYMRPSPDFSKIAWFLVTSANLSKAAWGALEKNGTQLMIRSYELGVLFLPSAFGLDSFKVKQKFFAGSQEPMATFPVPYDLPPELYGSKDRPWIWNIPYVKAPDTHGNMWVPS
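Enzyme-compound mixtures sat 15 min at room temperature, followed by a 5 min reaction with 15 nM final substrate and 10 min with AlphaScreen beads. Recombinant human Tdp1 was used at 1 nM final.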
IL-1B inflam inh: blocks inflammasome-driven IL-1 beta release. THP-1 LPS/ATP IL-1B secretion, AlphaLISA, 16 h; hits give low values. activity change, % at 57.5 µM. hit rate 4.7% among 360,000; in the data active means activity change below about -50%; inconclusive means mostly about -30% to -49%; further: on the % scale 0 is the no-effect control and ±100 the full control effect
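THP-1 cells pretreated 1 hr with compounds (up to 57.5 uM final), then stimulated with LPS (250 ng/mL final) plus ATP (1.25 mM final); secreted IL-1B measured by AlphaLISA after 16 hr, decreased signal indicating inhibition.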
DT40 TDP1 CPT: DT40-hTDP1 cell growth loss with CPT. Potency, µM (highest dose often 46.2 µM), for inactives: at the top dose activity change, negative = growth inhibition, most hits filed as inhibitors. chicken DT40 Tdp1-/-;hTDP1 cells + 20 nM CPT, ATP luminescence, 48 h. hit rate 12% among 420,000; further: potency means the concentration at half of the fitted maximal effect; on the % scale 0 is the no-effect control and ±100 the full control effect; nearly all actives have a fitted effect of over 55% in size
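Cell growth measured by CellTiter-Glo luminescence after a minimum 48 h, 37 C compound exposure with 20 nM CPT in Tdp1-knockout DT40 cells stably expressing hTDP1, seeded 400/well; qHTS titration format.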
HepG2 tox: HepG2 cytotoxicity, counter-screen for TGF-b inhibitors; HepG2 CAGA-GFP viability, ATP luminescence, 18 h; Potency, µM (titrated, usually from 46.1 µM), without a hit: at the highest dose activity change, negative = cytotoxicity, most hits filed as cytotoxic; hit rate 0.76% among 410,000; AID 588856; further: potency means the concentration at half of the fitted maximal effect
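CellTiter-Glo luminescence gave cytotoxicity after 18 hours at 37 degrees C. The cells were HepG2 CAGA-GFP in 1% FBS DMEM, stimulated with 500 pg/mL TGF-beta after compound addition. %Activity was normalised to no-cell wells (complete cell-killing) and DMSO (no toxicity), and curves were fitted and classified.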
DT40 TDP1 no CPT: qHTS for Inhibitors of human tyrosyl-DNA phosphodiesterase 1 (TDP1): qHTS in cells in absence of CPT. hit rate 15% among 420,000. Potency, µM (highest dose often 46.2 µM), for the others: top-dose activity change, negative = growth inhibition, most hits filed as inhibitors. DT40 Tdp1-/- hTDP1 cells, no CPT, ATP luminescence, 48 h; further: potency means the concentration at half of the fitted maximal effect; on the % scale 0 is the no-effect control and ±100 the full control effect; nearly all actives have a fitted effect of over 55% in size
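Camptothecin absent (DMSO only). Human TDP1-complemented DT40 knockout cells, 400 cells/well, 37 °C for minimum 48 hr; ATP measured via CellTiter-Glo, 30 min dark incubation, luminescence.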
TGFb inhibitor: blocks TGF-b signaling; HepG2 CAGA-GFP TGF-b/SMAD3 reporter, GFP fluorescence, 18 h; TGF-beta stimulated, 500 pg/mL final; Potency, µM (series often up to 46.1 µM), for the others: top-dose activity, negative = inhibition, usual class: inhibitors; hit rate 1.2% among 410,000; further: potency means the concentration at half of the fitted maximal effect; on the % scale 0 is the no-effect control and ±100 the full control effect; nearly all actives have a fitted effect of over 65% in size
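Per well, imaged GFP fluorescence of HEPG2 CAGA-GFP cells gives the signal; cells get compound, then TGF-beta (500 pg/mL final), 18 h at 37 degrees C; %Activity versus -TGF-beta and +DMSO controls.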
* marks the source's active call; other numbers are inactive results; u = inconclusive; x = no result shown; [ ] = another dose, or the depositor's remark. Compounds with a hit are over-represented: about 18% of the library has one in this group of screens. Unless noted, the call rests on the fitted dose curve; in most records, active means well fitted curve in the direction sought with a large enough effect; inconclusive means small, poorly fitted or top-dose-only effect, or another doubt; inactive means no such curve, though single readings can be large; an effect the other way counts as inactive or inconclusive.

SMILES	TDP1 block	IL-1B inflam inh	DT40 TDP1 CPT	HepG2 tox	DT40 TDP1 no CPT	TGFb inhibitor
Cc1cccc(-c2nc(CS(=O)CC(=O)NC3CCCCC3)c(C)o2)c1 (stereo not given)	4.4%	-3.1	-21.4%	-16.2%	-19.9%	-0.4%
O=C(N[C@@H]1C/C=C\C[C@H](CC(=O)N(CCO)Cc2ccccc2)C(=O)N[C@@H](Cc2ccccc2)COC1=O)OCC1c2ccccc2-c2ccccc21	-0.2%	16.7	16.4µM*	-21.4%	16.4µM*	u
O=C(Nc1cccc(-c2cn3cccnc3n2)c1)c1cc(Br)ccc1Cl	1.1%	x	-21.1%	-16.5%	u	22.7%
COC(=O)c1cccc(NC(=O)c2ccc(OC)c(Cl)c2)c1	3.1%	-72.1*	2.6%	-28.1%	u	-3.4%
Cc1ccc(C)c(N2CCN(C(=O)Cn3ncc4c([nH]c5ccc(C)cc54)c3=O)CC2)c1	1.2%	5.6	14.6µM*	-0.6%	13µM*	1.2%
CCOC1=C2CN(S(=O)(=O)c3ccc(C)cc3)[C@H](c3ccccc3)C[C@@H]2N(S(=O)(=O)c2ccccc2C)[C@H](c2ccccc2)C1	x	0.0	-29.5%	-40.4%	u	u
Cc1cc(C)cc(N(CCC(=O)O)S(=O)(=O)c2ccc(Cl)cc2)c1	4.2%	18.3	4.2%	8.1%	10.4%	8.5%
Cc1ccc2c(c1)C(=O)[C@@]1(O)CCN(c3ccccc3)C1=N2	9.0%[56.1 µM]	x	8.41µM*	x	u	x
Cc1ccc(S(=O)(=O)N(CC(=O)NC2CC2)c2ccc(C)c(Cl)c2)cc1	1.7%	-4.8	-7.1%	0.9%	-15.7%	8.7%
C=CCc1c(C)nc(SCc2ccccc2)[nH]c1=O	1.6%	9.1	2.9%	6.8%	-0.5%	-18.5%
CCOC(=O)c1sc(NC(=O)c2ccc(Br)o2)cc1C	0.0%	u	u	-9.6%	16.4µM*	11.0%
N/C(Cn1cncn1)=N\NC(=O)c1ccc(Cl)cc1Cl	0.0%	-5.7	-4.9%	0.0%	-16.7%	11.0%
CSc1nc(=S)n(-c2cc(C)ccc2C)c(C)c1C(C)=O	x	-19.0	-0.1%	-9.5%	-2.7%	-2.1%
CC(C)(C)c1ccc(C(=O)N2CCC2(C)C(=O)NCC(F)(F)F)cc1 (stereo not given)	x	0.0	u	-0.1%	u	-3.4%
CC(=O)c1cccc(NC(c2ccc(F)cc2)c2nnc(-c3ccccc3)o2)c1 (stereo not given)	-2.8%	x	u	-3.5%	18.4µM*	5.1%
COc1ccc(C)cc1NS(=O)(=O)c1cc(Br)cc2c1N(C(C)=O)C(C)C2 (stereo not given)	8.8%	x	u	-5.9%	18.4µM*	u
O=C(NCc1ccccc1)c1ccc(CSc2nc3cccnc3n2Cc2ccccc2F)cc1	1.2%	x	u	-34.2%	18.4µM*	-16.1%
CCOc1cc2sc(N3CCC(C(=O)Nc4ccccc4C(=O)OC)CC3)nc2cc1Br	-2.0%	x	-19.9%	1.4%	-8.8%	-20.3%
Cc1onc(-c2ccccc2Cl)c1C(=O)Nc1nnc(-c2ccc(F)cc2)s1	-2.6%	6.3	-4.3%	-0.2%	-26.7%	3.3%
O=C(NCc1ccccc1)c1cc(C2CCCN(C(=O)CCCc3ccccc3)C2)on1 (stereo not given)	x	-23.8	14.6µM*	-25.8%	14.6µM*	-6.6%
CCOC(=O)CSC1=N/C(=C\c2ccc(OC)c(OC)c2)C(=O)N1C	1.3%	-18.7	25.9µM*	2.4%	u	-14.9%
O=c1ccsc2ccccc12	x	0.6	7.4%	-29.3%	2.3%	4.3%
Oc1ccc(C[C@H]2CN([C@@H](Cc3ccccc3)CN3CCCC3CN3C(=S)NC[C@@H]3Cc3ccccc3)C(=S)N2CC2CCCCC2)cc1 (stereo not given in full)	x	10.8	u	x	16.4µM*	x
Cc1ccc(/C=C/C(=O)c2c(C)nc3ccccn23)cc1	-2.0%	-95.0*	16.4µM*	-55.5%	16.4µM*	u
COC(=O)c1c(NC(=O)C(C)(C)C)sc2c1CCN(Cc1ccccc1)C2	x	-17.5	16.4µM*	-21.4%	u	-12.7%
SMILES	TDP1 block	IL-1B inflam inh	DT40 TDP1 CPT	HepG2 tox	DT40 TDP1 no CPT	TGFb inhibitor
CCc1c(C)nc2cc(-c3ccc(OC)cc3)[nH]n2c1=O	3.2%	-6.2	20.6µM*	-4.4%	14.6µM*	27.4%
CN(Cc1ccco1)C(=O)CC[C@H]1O[C@@H](n2ccc(=O)[nH]c2=O)[C@H](O)[C@@H]1O	x	-12.1	-14.1%	-29.4%	-2.8%	3.9%
CCc1ccc(C(=O)Cn2ncc(Cl)c(Cl)c2=O)cc1	3.1%	-115.6*	3.66µM*	-97.4%	2.91µM*	u
CCN(CCCNC(=O)c1cc2cc3cc(OC)ccc3nc2s1)c1cccc(C)c1	7.5%	x	-25.8%	-24.8%	u	u
COc1ccc2c(c1)-c1nc(NC(=O)c3ccco3)sc1CC2	2.6%	-5.7	u	3.3%	14.6µM*	u
Cc1cc(C)cc(NC(=O)Nc2ccc(-n3ccc(C(F)(F)F)n3)cc2)c1	x	-76.9*	u	-26.7%	20.6µM*	0.0%
C=CC[C@H](CC(=O)N[C@H](CO)Cc1ccccc1)C(=O)N[C@H](COC(=O)[C@H](CC=C)CC(=O)OC(C)(C)C)Cc1c[nH]c2ccccc12	1.1%	-15.6	u	-26.0%	u	-13.0%
C#CCN(C[C@H]1[C@H](OC(=O)NCC2CCCCC2)[C@H](OC(=O)NCC2CCCCC2)C[C@@H](C(=O)OC)[C@H]1C(=O)OC)S(=O)(=O)c1ccc(C)cc1	x	-9.3	2.91µM*	-29.1%	2.91µM*	-1.0%
CCN(CC)C(=O)/C(C#N)=C/c1cc(O)c(O)c([N+](=O)[O-])c1	-4.3%	x	-17.8%	x	-18.9%	x
CC1CCC(N(CCCN)Cc2ccco2)CC1C (stereo not given)	2.7%	u	29.1µM*	-2.6%	20.6µM*	-4.0%
CCN(CC)CCNC(=O)C(=O)NCC(c1ccc2c(c1)OCO2)N1CCOCC1 (stereo not given)	1.1%	x	2.5%	-5.9%	-6.2%	4.4%
CC1=C(C(=O)N(C)C)CC(CC(=O)NC(c2ccccc2)c2ccccc2)C(=O)N1Cc1ccc(C(C)(C)C)cc1 (stereo not given)	x	-5.7	u	-4.7%	23.1µM*	u
COc1ccc2[nH]c(C)c(C(=O)CNc3nccs3)c2c1	x	x	7.94µM*	13.8%	10µM*	8.2%
C=CCSc1nc2ccccc2n1C(=O)/C=C/c1cc(OC)c(OC)c(OC)c1	3.2%	-104.1*	2.31µM*	11.2µM*	2.06µM*	u
CN(C)c1ccc(CN2CCC(C(=O)NC(c3ccc(Cl)cc3)c3cnccn3)CC2)cc1 (stereo not given)	x	u	20.6µM*	-32.6%	16.4µM*	4.5%
CC(=O)c1cccc(NC(=O)c2ccc3c(c2)OCO3)c1	x	-8.0	u	0.5%	u	18.8%
CCOc1ccc(-c2nnc(SCC(=O)NCCc3ccccc3)nc2-c2ccc(OCC)cc2)cc1	5.2%	x	-11.1%	-1.1%	-26.0%	0.0%
COc1ccc(/C=C(\C#N)c2nc(-c3cc4c(ccc5ccccc54)oc3=O)cs2)cc1O	-1.3%[12.3 µM]	x	2.91µM*	-1.0%	3.26µM*	6.0%
